Rows were chosen to be rich in hits. Some 2.7% of all compounds tested hit in one or more screens of this group.
NadD inh = blocks S. aureus nicotinate mononucleotide adenylyltransferase; purified NadD enzyme, colorimetric absorbance read-out; inhibition, % at 20 µM; 360,000 tested, 0.78% active; in the data active means inhibition above about 26%
aDG glyco act = alpha-DG glycosylation activation | Pro5-aDG cells, alpha-DG glycosylation AlphaScreen (IIH6); 0% Pro5, 100% B10-LARGE cell signal | activation, % at 10 µM | 360,000 tested, 0.22% active;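 active means activation of at least 8% versus controls, or a plate z-score of at least 8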;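 further: Pro5 are CHO cells carrying HIG-tagged alpha-DG that lacks glycosylation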
MPTP inh = inhibitors of mitochondrial permeability transition pore | 360,000 tested, 1.4% active | inhibition, % at 10 µM | isolated mouse mitochondria, Ca2+ swelling absorbance, 30 min | AID 602449;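 active means inhibition of 50% or more, scaled per plate between neutral and stimulator controls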;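 further: 0% = DMSO wells given calcium and 100% = 1 mM EGTA wells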
H9c2 TAG inh = triacylglycerol accumulation inhibition; H9c2 cells, Nile Red lipid (TAG) fluorescence; cells loaded with 200 µM oleic acid; inhibition, % at 12.5 µM; 230,000 tested, 0.66% active;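 active means pattern-corrected inhibition of lipid staining of at least 50% with the nuclear-stain viability signal not falling by more than 50%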;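 further: 0% = DMSO wells and 100% = triacsin C control wells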
Starred values were filed as active, the others as inactive; . = no result given.

SMILES	NadD inh	aDG glyco act	MPTP inh	H9c2 TAG inh
O=C(CCl)Nc1cccc(S(=O)(=O)NC2=NCCCCC2)c1	-5	2	0	57*
CCN1C(=C(C#N)C#N)C=Cc2cc(C)ccc21	-6	0	-1	-5
O=C(O)CCN1C(=O)/C(=C/c2cn(-c3ccccc3)nc2-c2cccs2)SC1=S	31*	0	0	6
COc1ccc(C(=O)Nc2ccc3c(c2)OCO3)cc1S(=O)(=O)N1CCOCC1	-4	0	0	2
CCCC1=NN2C(=N)/C(=C\c3cc(C)n(-c4cc(C)cc(C)c4)c3C)C(=O)N=C2S1	37*	0	12	.
CC(=O)NC(c1cc(Cl)c2cccnc2c1O)C1CC1 (configuration not stated)	3	0	-2	50*
CC(=O)NC(c1ccc(C)cc1)c1cc(Cl)c2cccnc2c1O (configuration not stated)	3	0	1	50*
O=C(Cn1ncc(Cl)c(Cl)c1=O)N1CCN(Cc2ccccc2)CC1	8	-1	-1	64*
C=CC(=O)Nc1cccc(Oc2ccnc3[nH]ccc23)c1	59*	0	4	19
COc1cc(CNCCSc2nnnn2C)cc(Br)c1OCc1ccc(F)cc1	0	1	6	-23
CC(C)[C@H](NC(=O)c1ccc(Cl)c([N+](=O)[O-])c1)C(=O)NCc1ccc(F)cc1	-2	0	2	.
O=C(O)CCCCCN1C(=O)/C(=C\c2cn(-c3ccccc3)nc2-c2cccs2)SC1=S	32*	0	40	-10
O=C(N/N=C/c1cc(Br)cc(Br)c1O)c1cccc(N2CCCC2=O)c1	33*	1	0	10
COC(=O)Nc1cc(C)nc2ccccc12	-3	0	1	13
COc1cccc(/C=N/Nc2nc(Nc3ccc([N+](=O)[O-])cc3)nc(N3CCCC3)n2)c1O	35*	-1	0	.
O=C1C(=Cc2cn(-c3ccccc3)nc2-c2ccc(OCc3ccccc3F)cc2)SC(=S)N1CCS(=O)(=O)O	30*	0	0	23
CCOc1cc(/C=C2\CCC/C(=C\c3cc(Cl)c(O)c(OCC)c3)C2=O)cc(Cl)c1O	46*	-1	3	19
CCOC(=O)c1c(SCCN2CCCC2)n(-c2ccccc2)c(=S)n(-c2ccccc2)c1=O	1	0	0	82*
COC(=O)C(Cc1ccc(O)cc1)NC(=O)CCc1nc2ccccc2s1 (configuration not stated)	-4	0	0	.
CCN(CC)S(=O)(=O)c1cccc(NC(=O)C2SC(=Nc3ccc(C)cc3C)C(C(=O)NC(C)COC)=C2N)c1 (configuration not stated)	44*	0	1	1
CC(=O)N(C1=C(N)C(=O)c2ccccc2C1=O)c1ccccc1	-5	4.1*	1	.
CCN1CCN(C(C(=O)NC2CCCCC2)c2cc3ccccc3o2)CC1 (configuration not stated)	-1	0	-2	.
CCC(CO)Oc1cc(NCc2ccccc2Cl)c2ncn(C(C)C)c2c1 (configuration not stated)	-5	0	0	5
c1ccc2c(c1)CC(N1CCCCC1)c1ccccc1N2 (configuration not stated)	-4	0	-2	.
COc1ccc(Cc2c(-c3cccc(Cl)c3)nc3ccc(C)cn23)c(C)c1	5	0	1	.
SMILES	NadD inh	aDG glyco act	MPTP inh	H9c2 TAG inh
COc1ccc(CCN(C)C(=O)C2CCCN(C3CCN(Cc4ccccc4)CC3)C2)cc1OC (configuration not stated)	-4	0	2	.
O=C1C(=Cc2ccc(Br)o2)C(=O)c2ccccc21	33*	0	6	.
Cc1ccc(OCCNCC(O)COc2ccccc2)cc1 (configuration not stated)	-10	0	2	.
CCc1cccc2c1Sc1ccccc1CC2N1CCNCC1 (configuration not stated)	-19	0	-1	67*
Nc1nc(-c2ccccc2)cc(N2CCCCC2)n1	-10	0	1	76*
CCOc1ccc(Nc2nc(N)nc(CCl)n2)cc1	-4	0	1	72*
CCN1CCc2c(sc(NC(=O)c3ccc(S(=O)(=O)N(C)c4ccccc4)cc3)c2C(=O)NC)C1	2	43*	0	14
COc1ccc(NC(=O)CSc2n[nH]c(=O)n2C2CC2)cc1OC	-6	0	-1	5
Cc1ccc2nc(/C(C#N)=C\c3cc(C)n(-c4cccc([N+](=O)[O-])c4)c3C)[nH]c2c1	29*	2	-1	.
CC(C)(C)OC(=O)N1CCC[C@H]1C(=O)N/N=C/c1ccc2ncccc2c1	-7	0	3	0
N=C1/C(=C/c2ccc(-c3cccc(C(=O)O)c3)o2)C(=O)N=C2SC=C(c3ccccc3)N12	61*	0	3	0
CCNC(=O)C1(C)CCCN(C(=O)c2ccnc(Cl)c2)C1 (configuration not stated)	2	0	-1	3
CC(=O)Nc1c(-c2cc(=O)oc3cc(C)ccc23)oc2ccccc12	-1	0	1	.
Cc1cccc2c1cnn2C(=O)CCC(=O)NCc1ccc(F)cc1	-5	0	-2	-2
CC(C)c1cccc(-c2ccc3c(c2)S(=O)(=O)c2cccc(C(=O)NCc4ccccc4Cl)c2C3=O)c1	34*	0	-4	2
COc1ccc2c(C)cc(SCC(=O)Nc3nsc(-c4ccc(C)cc4)n3)nc2c1	3	0	-1	19
COCCNC(=O)c1cc2c(c(-c3cccc(C#Cc4ccc(OC)c(OC)c4)c3)n1)[C@H](CCO)N(S(=O)C(C)(C)C)C2 (some centres not stated)	-8	0	-1	.
Cc1ccc(-n2c(C)cc(/C=N/Nc3ccc([N+](=O)[O-])cn3)c2C)cc1	15	0	0	0
CC1(C(=O)Nc2ccc(F)c(Cl)c2)Cc2c(-c3ccccc3)ccnc2O1 (configuration not stated)	-2	0	2	10
CN(C)c1ccc(/C=C2\SC(=O)N(CC(O)Cn3c4ccccc4c4ccccc43)C2=O)cc1 (configuration not stated)	33*	0	2	.
O=C(COc1cc(F)ccc1[N+](=O)[O-])Nc1cc(S(=O)(=O)N2CCCC2)ccc1Cl	10	0	-1	18
N#Cc1nc(COc2ccc(-c3ccccc3)cc2)oc1NCCCN1CCOCC1	-12	4	1	-55
O=C1NC[C@@H](CCCCN2C[C@H](Cc3ccccc3)N(Cc3ccccc3)C(=O)C2=O)N(Cc2ccccc2)C1=O	14	0	-2	.
O=C(NC(=O)c1ccccc1O)c1ccc(C(F)(F)F)cc1	3	0	46	-8
O=C(COC(=O)c1cc(Cl)nc(Cl)c1)Nc1ccc(Cl)c(S(=O)(=O)N2CCOCC2)c1	-1	0	0	0
Cc1ccc(NC(=O)C2SC(=Nc3ccccc3)C(C(=O)Nc3ccc(Cl)cc3)=C2N)cc1 (configuration not stated)	7	0	29	1
O=C(c1cn(-c2ccccc2)nc1-c1cccnc1)N1CCN(S(=O)(=O)c2cccc(F)c2)CC1	2	0	0	9
O=C(Nc1nc(-c2ccc(S(=O)(=O)N3CCCCCC3)cc2)cs1)c1cccs1	10	0	4	51*
O=C(NNC(=S)NC(=O)c1ccccc1[N+](=O)[O-])c1ccc(Cl)cc1Cl	6	0	0	-16
COC(=O)c1ccc2nc(-c3ccc(C)cc3)c(Cc3ccccc3OC)n2c1	0	0	-2	.
